Records with an inconclusive call do not appear. Active and inactive are the calls of the source. Calls follow the shape of the full dose curve.
What follows are molecules tested against Peroxisome proliferator-activated receptor delta (Homo sapiens) (UniProt Q03181) (assay: qHTS assay to identify small molecule agonists of the peroxisome proliferator-activated receptor delta (PPARd) signaling pathway (AID 743212)). Conditions: HEK293H PPARd-UAS-bla, beta-lactamase FRET ratio, 17 h; series mostly up to 62.6 µM; activation: at the top concentration.
Text: U.S. Tox21 Program National Center for Advancing Translational Sciences [NCATS] NIH Chemical Genomics Center [NCGC] U.S. Environmental Protection Agency [EPA] National Institutes of Environmental Health Sciences [NIEHS] National Toxicology Program [NTP] U.S. Food and Drug Administration [FDA] Tox21 Assay Overview: The peroxisome proliferator-activated receptors (PPARs) are lipid-activated transcription factors of the nuclear receptor superfamily with three distinct subtypes namely PPAR alpha, PPAR delta (PPARd) and PPAR gamma. All these subtypes heterodimerizes with Retinoid X receptor (RXR) and have different physiological functions. […] To identify the compounds that activate PPAR-delta signaling, GeneBLAzer PPAR delta UAS-bla HEK293H cell line (Invitrogen, Carlsbad, CA, USA) containing a beta-lactamase reporter gene under the control of an Upstream Activator Sequence (UAS) was used to screen the Tox21 compound library.
Tox21 Assay Protocol Summary: PPARd-bla cells were dispensed at 3000 cells/6uL/well in 1536-well black wall/clear bottom plates using a Multidrop Combi (Thermo Fisher Scientific, Waltham, MA) dispenser. After the assay plates were incubated at 37 C and 5% CO2 for 5 h, 23 nL of compounds dissolved in DMSO, positive controls or DMSO only was transferred to the assay plate by a Pintool station (Kalypsys, San Diego, CA). The assay plates were incubated at 37C for 17 h. After 1 uL of LiveBLAzerTM B/G FRET substrate was added using a Bioraptr Flying Reagent Dispenser (FRD) workstation (Beckman Coulter, Indianapolis, IN, USA), the plates were incubated at room temperature for 2 h, and fluorescence intensity was measured by an Envision plate reader (PerkinElmer, Shelton, CT).
% is scaled to controls: 0 for no effect and ±100 for the full control effect.

Sequence of Peroxisome proliferator-activated receptor delta (Homo sapiens) (Q03181 whole entry, looked up): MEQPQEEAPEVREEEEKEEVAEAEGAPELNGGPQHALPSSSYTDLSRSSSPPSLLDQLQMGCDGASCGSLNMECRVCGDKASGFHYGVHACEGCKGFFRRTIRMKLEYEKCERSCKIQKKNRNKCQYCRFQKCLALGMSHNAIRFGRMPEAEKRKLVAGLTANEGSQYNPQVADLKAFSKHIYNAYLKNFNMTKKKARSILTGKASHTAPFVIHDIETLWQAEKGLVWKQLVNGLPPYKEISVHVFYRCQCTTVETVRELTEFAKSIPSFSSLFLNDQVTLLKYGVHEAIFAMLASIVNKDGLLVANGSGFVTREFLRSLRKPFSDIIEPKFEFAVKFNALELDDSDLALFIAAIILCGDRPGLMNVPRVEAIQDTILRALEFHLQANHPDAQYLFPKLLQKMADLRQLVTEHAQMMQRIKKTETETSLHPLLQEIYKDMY

Structure (SMILES)	activation	outcome
CCC(Cl)CCl (stereo not given)	0.533% [at 81.1 µM] (inactive)	
CCC(Br)(CC)C(=O)NC(N)=O	4.57% (inactive)	
CCC(COC(=O)c1cc(OC)c(OC)c(OC)c1)(c1ccccc1)N(C)C (stereo not given)	-1.29% (inactive)	
CCCN(CCC)c1c([N+](=O)[O-])cc(S(C)(=O)=O)cc1[N+](=O)[O-]	-0.527% (inactive)	
O=C1NCN(c2ccccc2)C12CCN(CCCOc1ccc(F)cc1)CC2	-7.5% (inactive)	
O=C(CBr)c1ccccc1	0.81% [at 81.1 µM] (inactive)	
CCOP(=O)(OCC)O/C(=C/Cl)c1ccc(Cl)cc1Cl	-0.538% (inactive)	
CCc1ccc(C(=O)NN(C(=O)c2cc(C)cc(C)c2)C(C)(C)C)cc1	-5.06% (inactive)	
O=C(Nc1ccccc1)Nc1ccnc(Cl)c1	-5.5% (inactive)	
ClCc1cccc(Cl)c1	0.336% (inactive)	
Brc1ccc(Oc2ccccc2)cc1		inactive
O=C(O)COc1ccc(Cl)cc1	-3.89% (inactive)	
NC(=O)CI	0.307% [at 81.1 µM] (inactive)	
CCCCCCC#N	1.03% (inactive)	
C=CCC1([C@H](C)CCC)C(=O)NC(=O)NC1=O	-3.58% [at 81.1 µM] (inactive)	
Sc1ccccc1Cl	5.58% (inactive)	
C=CCCl	-2.88% [at 81.1 µM] (inactive)	
CC(=O)NC1CCSC1=O (stereo not given)	0.53% (inactive)	
ClC=C(Cl)Cl	2.07% [at 81.1 µM] (inactive)	
O=NN1CCNCC1	0.0831% [at 81.1 µM] (inactive)	

Structure (SMILES)	activation	outcome
Clc1ccc(C2(Cn3cncn3)CC(Br)CO2)c(Cl)c1 (stereo not given)	4.73% (inactive)	
O=C1C(Cl)C(CCl)CN1c1cccc(C(F)(F)F)c1 (stereo not given)	0.398% (inactive)	
CCN(C)N=O	0.336% (inactive)	
CCOc1nc(F)cc2nc(S(=O)(=O)Nc3c(Cl)cccc3Cl)nn12	-0.791% (inactive)	
CN1C(=O)C(O)N=C(c2ccccc2)c2cc(Cl)ccc21 (stereo not given)	3.45% [at 81.1 µM] (inactive)	
COC(=O)C(C)N(C(=O)Cc1ccccc1)c1c(C)cccc1C (stereo not given)	-2.35% (inactive)	
Clc1cccc2ccccc12	-1.71% (inactive)	
C=CC(=O)OCC(C)C	2.94% (inactive)	
ClCc1ccccc1	0.845% (inactive)	
CCOC(=O)[C@]1(c2ccccc2)Oc2ccccc2[C@@H]1N	-0.789% (inactive)	
O=C(O)CC(Cl)C(=O)O (stereo not given)	6.93% [at 81.1 µM] (inactive)	
CCOc1ccc(C(C)(C)COCc2cccc(Oc3ccccc3)c2)cc1	0.807% (inactive)	
COc1nn(C(=O)NS(=O)(=O)c2ccccc2OC(F)(F)F)c(=O)n1C	-4.62% (inactive)	
NC(=O)C(Cl)(Cl)Cl	0.538% [at 81.1 µM] (inactive)	
CC1CC(CC2CCC(N)C(C)C2)CCC1N (stereo not given)	-3.1% [at 81.1 µM] (inactive)	
Cn1cc[n+](C)c1 (tested in a mixture with another compound)	1.56% [at 81.1 µM] (inactive)	
S=C=NCc1ccccc1	-4.12% [at 81.1 µM] (inactive)	
CCCCCCCCCC(=O)O[C@H]1CC[C@H]2[C@@H]3CCC4=CC(=O)CC[C@@H]4[C@H]3CC[C@]12C	0.526% (inactive)	
CC(C)(CCl)C(=O)Cl	0.129% (inactive)	
CCCC(Cn1cncn1)c1ccc(Cl)cc1Cl (stereo not given)	6.15% (inactive)	

— PubChem BioAssay (Tox21)
